Results from article PMC8222333, “AsCas12a ultra nuclease facilitates the rapid generation of therapeutic cell medicines”.
Numbering of substitutions follows the chain as printed.

B1: CGTA (dsDNA)
DNA 1: GCTATCTAGTGCTCAGTACGCACTGCGTAAGGAAACTTCTGGCAGGACCAGGTCATGAGATCGGAAGAGCACACGTCTGAACTCCAGTCA
DNA 2: TGACTGGAGTTCAGACGTGTGCTCTTCCGATCTCATGACCTGGTCCTGCCAGAAGTTTCCTTACGCAGTGCGTACTGAGCACTAGATAGC
RNA: AAUUUCUACUCUUGUAGAUAGGAAACUUCUGGCAGGACC
B2: CGTC (dsDNA)
DNA 1: B1 DNA 1 with A29C
DNA 2: B1 DNA 2 with T62G
RNA: B1 RNA
B3: CGTG (dsDNA)
DNA 1: B1 DNA 1 with A29G
DNA 2: B1 DNA 2 with T62C
RNA: B1 RNA
B4: CTGA (dsDNA)
DNA 1: B1 DNA 1 with G27T, T28G
DNA 2: B1 DNA 2 with A63C, C64A
RNA: B1 RNA
B5: GAGA (dsDNA)
DNA 1: B1 DNA 1 with C26G, G27A, T28G
DNA 2: B1 DNA 2 with A63C, C64T, G65C
RNA: B1 RNA
B6: CTCA (dsDNA)
DNA 1: B1 DNA 1 with G27T, T28C
DNA 2: B1 DNA 2 with A63G, C64A
RNA: B1 RNA
B7: CTAA (dsDNA)
DNA 1: B1 DNA 1 with G27T, T28A
DNA 2: B1 DNA 2 with A63T, C64A
RNA: B1 RNA
B8: CTCC (dsDNA)
DNA 1: B1 DNA 1 with G27T, T28C, A29C
DNA 2: B1 DNA 2 with T62G, A63G, C64A
RNA: B1 RNA

Assays:
Assay in all cases: Spec-seq (native PAGE EMSA with sequencing of bound and unbound); 25 mM Tris-HCl pH 7.4, 150 mM KCl, 5 mM MgCl2, 10% glycerol, 1 mM DTT, 40 ng/uL salmon sperm DNA; 400 nM Cas12a, 480 nM crRNA, 50 nM library, 37 C 1 h; native PAGE at room temperature; high values mean tight binding
Settings in all cases: protein: recombinant
[1] = target: dAsCas12a Ultra (Acidaminococcus sp., UniProt U2UMQ6 1-1307, M537R;F870L;D908A;E993A;D1235A)
[2] = target: dAsCas12a E174R (Acidaminococcus sp., UniProt U2UMQ6 1-1307, E174R;D908A;E993A;D1235A);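 note: relative affinity from the bound to unbound sequence frequency ratio in Spec-seq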
[3] = target: dAsCas12a S542R (Acidaminococcus sp., UniProt U2UMQ6 1-1307, S542R;D908A;E993A;D1235A);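 note: relative affinity from the bound to unbound sequence frequency ratio in Spec-seq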
[4] = target: d-enCas12a (Acidaminococcus sp., UniProt U2UMQ6 1-1307, E174R;S542R;K548R;D908A;E993A;D1235A)
[5] = target: d-enCas12a-Ultra (Acidaminococcus sp., UniProt U2UMQ6 1-1307, E174R;S542R;K548R;M537R;F870L;D908A;E993A;D1235A);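 note: relative affinity from the bound to unbound sequence frequency ratio in Spec-seq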
[6] = target: dAsCas12a K548R (Acidaminococcus sp., UniProt U2UMQ6 1-1307, K548R;D908A;E993A;D1235A)

| Binder | binding signal [1] [lnKA] | binding signal [2] [lnKA] | binding signal [3] [lnKA] | binding signal [4] [lnKA] | binding signal [5] [lnKA] | binding signal [6] [lnKA] |
| --- | --- | --- | --- | --- | --- | --- |
| B1 | -8.71 | -8.37 | -8.4 | -2.47 | -0.629 | – |
| B2 | -8.54 | – | -8.67 | -2.67 | -0.615 | -8.4 |
| B3 | -9 | -8.98 | -8.73 | -4.4 | -1.51 | – |
| B4 | -8.41 | – | -8.41 | -5.63 | -3.17 | – |
| B5 | -8.96 | – | -8.5 | -5.82 | -3.42 | – |
| B6 | -8.8 | -8.26 | -6.35 | -1.97 | -0.439 | – |
| B7 | -8.92 | -8.64 | -8.47 | -5.62 | -3.05 | – |
| B8 | -8.67 | -8.66 | -4.85 | -0.91 | -0.27 | – |
